Experiment [1] can be described thus: rapamycin-like changes in RPL19A-GFP expression – cell-based, S. cerevisiae, multiplex flow cytometry, primary screen (AID 1862; in the data active = percent of DMSO control GFP below about 86%;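 note: lower values mimic rapamycin by blocking the RPL19A rise seen in DMSO cells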). The conditions noted are these: S. cerevisiae RPL19A-GFP strain, flow cytometry fluorescence, 3 h; at 10 µM; stronger effect = lower value. (A flow cytometer gives signals particle by particle.)
Experiment [2] in a line: TOR pathway GLN3 branch reporter MEP2-GFP changes – S. cerevisiae, multiplex flow cytometry, primary screen (AID 1867).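 Note: median GFP channel fluorescence of barcode-gated MEP2-GFP cells measured by flow cytometry.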 The conditions noted are these: S. cerevisiae MEP2-GFP strain, 3 h, at 10 µM, stronger effect = higher value, 100% means same as DMSO wells.
Experiment [3] can be described thus: TOR pathway RTG branch CIT2 reporter changes – S. cerevisiae, GFP fusion, multiplex flow cytometry, primary screen (AID 1870;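 active = percent response above a set limit, the screen-wide mean plus 3 SD, cut at about 130% in these data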;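 note: barcoded CIT2-GFP strain pooled with four other GFP strains with rapamycin as positive control; median GFP fluorescence per well over plate mean of DMSO wells so 100% = DMSO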). The conditions noted are these: S. cerevisiae CIT2-GFP expression, 3 h, at 10 µM, stronger effect = higher value.
Experiment [4] can be described thus: TOR pathway LAP4-GFP level changes – S. cerevisiae, multiplex flow cytometry, primary screen (AID 1873;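 active = GFP signal, as percent of the solvent control, above the screen mean plus 3 SD, about 149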). To be noted: S. cerevisiae LAP4-GFP expression, 3 h, at 10 µM, stronger effect = higher value.
Experiment [5] is described as follows: yeast AGP1-GFP level changes, GLN3 branch – cell-based, multiplex flow cytometry, S. cerevisiae, primary screen (AID 1887;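 active = GFP signal above the screen-wide mean plus 3 SD, that is over about 124.5% of the solvent control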;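 note: AGP1-GFP fusion strain of S. cerevisiae within a five-strain barcoded multiplex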). The conditions noted are these: 3 h, at 10 µM, stronger effect = higher value.
Experiment [6] can be described thus: reduced mouse 2C T cell binding to pMHC/ICAM-1 vesicles – MLPCN validation set, flow cytometry, LFA-1/ICAM-1 modulator project, pilot screen (AID 2523;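 active = response below a set limit, under 55% cells CD8-positive and vesicle-bound, and CD8 cells' 90th-percentile brightness under 279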;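 for vesicle binding response: mean PE anti-B7-1 fluorescence of CD8+ cells relative to row control; 100% = QL9-loaded vesicles with DMSO vehicle in the same plate row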). To be noted: 2C mouse CD8+ T cells, at 7 µM, stronger effect = lower value; double positive events: measured here: CD8+/vesicle+ event percentage.
The target in experiment [7] is Integrin beta-1 (Homo sapiens) + Integrin alpha-4 (Homo sapiens) (UniProt P13612+P05556). In words: alpha4beta1 integrin LIBS antibody binding reduction – U937 cells, HUTS-21 mAb, flow cytometry, validation set, VLA-4 allosteric modulator project, pilot screen (AID 2674;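 active = inhibition above 50%, about 3 SD of the validation set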;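 note: antibody binding induced by the VLA-4 ligand LDV present at three times its Kd; 0% = LDV ligand with antibody and no compound and 100% = antibody without LDV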). The conditions noted are these: HUTS-21 LIBS mAb binding, at 6.7 µM, stronger effect = higher value, binding induced by LDV ligand.
Chain of Integrin beta-1 (Homo sapiens) + Integrin alpha-4 (Homo sapiens) (P05556 whole entry, looked up): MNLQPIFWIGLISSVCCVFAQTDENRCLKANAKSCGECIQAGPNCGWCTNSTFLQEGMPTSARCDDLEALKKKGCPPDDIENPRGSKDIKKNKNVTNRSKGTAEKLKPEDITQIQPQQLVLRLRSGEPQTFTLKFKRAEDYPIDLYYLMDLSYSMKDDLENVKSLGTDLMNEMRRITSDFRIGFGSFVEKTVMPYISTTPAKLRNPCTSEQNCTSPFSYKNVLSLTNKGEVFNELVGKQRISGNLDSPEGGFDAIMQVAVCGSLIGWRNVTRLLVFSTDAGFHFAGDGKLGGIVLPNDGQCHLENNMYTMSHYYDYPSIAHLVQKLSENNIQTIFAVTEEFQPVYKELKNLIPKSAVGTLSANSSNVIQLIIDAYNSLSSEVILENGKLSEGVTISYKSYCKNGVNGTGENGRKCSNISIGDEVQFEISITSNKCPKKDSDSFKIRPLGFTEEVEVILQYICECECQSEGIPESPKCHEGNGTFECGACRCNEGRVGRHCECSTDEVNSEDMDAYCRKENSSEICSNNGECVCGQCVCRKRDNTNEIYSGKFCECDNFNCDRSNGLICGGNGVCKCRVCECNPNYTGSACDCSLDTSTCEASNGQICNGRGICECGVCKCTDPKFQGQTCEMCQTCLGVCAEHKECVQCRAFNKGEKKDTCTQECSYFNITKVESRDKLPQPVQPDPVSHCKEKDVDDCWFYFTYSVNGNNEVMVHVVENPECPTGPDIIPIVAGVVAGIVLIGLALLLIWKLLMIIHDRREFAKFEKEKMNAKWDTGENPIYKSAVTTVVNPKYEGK
Chain of Integrin beta-1 (Homo sapiens) + Integrin alpha-4 (Homo sapiens) (P13612 whole entry, looked up): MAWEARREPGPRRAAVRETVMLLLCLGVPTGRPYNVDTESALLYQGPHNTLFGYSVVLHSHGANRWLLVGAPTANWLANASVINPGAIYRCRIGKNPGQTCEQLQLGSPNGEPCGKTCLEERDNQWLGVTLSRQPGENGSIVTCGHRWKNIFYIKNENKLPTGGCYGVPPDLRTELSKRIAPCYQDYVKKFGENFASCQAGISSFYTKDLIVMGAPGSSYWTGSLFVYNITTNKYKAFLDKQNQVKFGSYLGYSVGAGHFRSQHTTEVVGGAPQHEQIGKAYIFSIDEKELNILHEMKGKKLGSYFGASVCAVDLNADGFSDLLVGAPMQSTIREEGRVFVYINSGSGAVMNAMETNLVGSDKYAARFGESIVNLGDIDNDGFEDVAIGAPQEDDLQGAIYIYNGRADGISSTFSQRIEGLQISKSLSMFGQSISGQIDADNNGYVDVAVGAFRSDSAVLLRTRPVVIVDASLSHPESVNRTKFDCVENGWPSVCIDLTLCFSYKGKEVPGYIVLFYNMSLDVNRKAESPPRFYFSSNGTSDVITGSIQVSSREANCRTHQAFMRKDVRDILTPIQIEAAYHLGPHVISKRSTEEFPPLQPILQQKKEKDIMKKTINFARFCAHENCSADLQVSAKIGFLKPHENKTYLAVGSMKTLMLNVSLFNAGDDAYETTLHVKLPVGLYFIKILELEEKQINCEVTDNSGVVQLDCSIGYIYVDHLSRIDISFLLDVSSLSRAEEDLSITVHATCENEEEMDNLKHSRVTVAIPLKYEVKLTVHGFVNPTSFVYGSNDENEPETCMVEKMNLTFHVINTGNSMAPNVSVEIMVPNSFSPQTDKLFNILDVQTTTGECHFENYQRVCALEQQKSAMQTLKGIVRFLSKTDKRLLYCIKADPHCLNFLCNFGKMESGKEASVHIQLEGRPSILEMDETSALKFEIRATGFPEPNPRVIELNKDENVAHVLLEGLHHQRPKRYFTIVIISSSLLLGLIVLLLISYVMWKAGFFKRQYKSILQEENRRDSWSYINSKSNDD

The nature of experiment [8]: calorie-restriction mimetic ROS inhibitors, yeast – validation compound set, pilot screen (AID 2706;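 active = superoxide response below 65% of plate, a cut near 3 SD across the whole screen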;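 note: yeast exposed to compound for one week at 30 degrees C before staining; 100% = mean of all compound wells on the same plate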). To be noted: S. cerevisiae aging, superoxide DHE fluorescence; at 10 µM; stronger effect = lower value.
Experiment [9] concerns the target Beta-adrenergic receptor kinase 1 (Homo sapiens) (UniProt P25098). Put plainly: GRK2 binders displacing RNA aptamer, biochemical, validation, human GRK2, bead flow cytometry (AID 488806;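 active = aptamer binding inhibition above 30%, about 3 SD of noise from non-fluorescent compounds; inactive = inhibition at or below 30%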). To be noted: bead-bound GRK2, FAM-aptamer displacement, at 10 µM, stronger effect = higher value.
Experiment [10] has as its target Beta-2 adrenergic receptor (Homo sapiens) (UniProt P07550). Put plainly: agonist-induced loss of surface beta2AR – cell-based, FAP fluorogen, flow cytometry, validation set, pilot screen (AID 504459;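 active = percent response above 42, roughly 3 SD of non-fluorescent test compounds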;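 note: agonist-driven loss of surface beta2AR via internalization measured by FAP dye flow cytometry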). To be noted: Am2.2-beta2AR cells, at 10 µM, stronger effect = higher value.
The target of experiment [11] is AP-2 complex subunit beta (Homo sapiens) (UniProt P63010). In words: beta-arrestin/AP2 interaction blockers – biochemical, validation set, GST-AP2 beads, flow cytometry, pilot screen (AID 504541;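 active = inhibition above 54%, about 3 SD of non-fluorescent compounds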;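 note: AP2 carries R879A mutation and is captured from E. coli lysate; bead-bound FITC arrestin peptide fluorescence measuring arrestin peptide binding to AP2; 0% = DMSO wells and 100% = excess unlabeled arrestin peptide control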). The conditions noted are these: FITC arrestin peptide, at 10 µM, stronger effect = higher value, AP2 beta2 appendage fragment, R879A mutant.
Chain of AP-2 complex subunit beta (Homo sapiens) (P63010 whole entry, looked up, the tested form may be a part, one chain of several): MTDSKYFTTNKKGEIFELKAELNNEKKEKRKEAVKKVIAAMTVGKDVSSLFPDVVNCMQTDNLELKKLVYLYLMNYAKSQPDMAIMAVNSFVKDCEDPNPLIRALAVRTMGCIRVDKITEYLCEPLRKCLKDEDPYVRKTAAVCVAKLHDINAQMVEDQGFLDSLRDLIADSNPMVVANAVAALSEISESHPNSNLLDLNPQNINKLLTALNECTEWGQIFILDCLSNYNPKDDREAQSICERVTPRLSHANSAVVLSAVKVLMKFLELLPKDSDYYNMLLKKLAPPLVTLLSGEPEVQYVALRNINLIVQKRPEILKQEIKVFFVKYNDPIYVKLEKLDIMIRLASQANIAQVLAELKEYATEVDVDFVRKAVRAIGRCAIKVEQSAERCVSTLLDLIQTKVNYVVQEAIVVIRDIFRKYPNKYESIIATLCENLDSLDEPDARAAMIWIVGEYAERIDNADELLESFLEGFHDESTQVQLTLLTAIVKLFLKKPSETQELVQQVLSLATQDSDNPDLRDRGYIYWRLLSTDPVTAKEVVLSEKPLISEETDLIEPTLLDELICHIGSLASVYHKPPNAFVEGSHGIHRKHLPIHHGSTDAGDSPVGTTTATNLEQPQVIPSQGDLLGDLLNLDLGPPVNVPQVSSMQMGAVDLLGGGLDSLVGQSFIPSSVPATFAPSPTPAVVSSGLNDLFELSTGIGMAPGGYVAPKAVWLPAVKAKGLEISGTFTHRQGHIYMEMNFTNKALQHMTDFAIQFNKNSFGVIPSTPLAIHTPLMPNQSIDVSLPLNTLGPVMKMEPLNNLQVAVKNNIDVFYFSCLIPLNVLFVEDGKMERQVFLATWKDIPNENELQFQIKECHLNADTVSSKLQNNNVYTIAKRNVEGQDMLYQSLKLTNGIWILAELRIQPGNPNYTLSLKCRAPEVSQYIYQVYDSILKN
Experiment [12] is described as follows: cytosolic pH regulators acting via V-ATPase – S. cerevisiae, pHLuorin, HTS validation (AID 504600; in the data active = response above about 15%;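 note: plate controls were DMSO for no effect and reference compound for full effect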). To be noted: V-ATPase proton transport, at 10 µM, stronger effect = higher value.
Experiment [13] concerns anti-desmoglein-3 scFv antibody binding to human DSG3. In words: blockers of pathogenic pemphigus antibody–desmoglein-3 binding – biochemical, validation compound set, bead-based, flow cytometry, pilot screen (AID 588368;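 active = binding below the plate cutoff, the plate median minus 3 SD, with a reading above zero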;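 note: signal is the median channel fluorescence of bead-bound GFP antibody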). The conditions noted are these: Protein G beads, DSG3-Fc, scFv-GFP binding, at 10 µM, stronger effect = lower value.
A short description of experiment [14]: Nile Red efflux blockade in pump-expressing yeast – validation compound set, multiplex, phenotypic, pilot screen (AID 588506;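 active = efflux inhibition above 0.42, the validation set average plus 4 SD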;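 note: Nile Red retained in cells so higher fluorescence means more efflux inhibition; 0 = negative control wells and 1 = enniatin B 25 µM full block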). The conditions noted are these: S. cerevisiae pump-expressing triplex, Nile Red efflux flow cytometry; at 10 µM; stronger effect = higher value; the pumps come from Candida albicans.
In experiment [15] the target is ATP-binding cassette sub-family B member 6 (Homo sapiens) (UniProt Q9NP58). Put plainly: blockers of ABCB6-driven porphyrin uptake – K562-ABCB6 cells, flow cytometry, validation set, pilot screen (AID 588550;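 active = inhibition above the screen-wide mean plus 3 SD, about 51%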;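 note: 0% = DMSO wells and 100% = benzethonium chloride 70 µM positive control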). The conditions noted are these: K562-ABCB6 porphyrin accumulation, 1 h, at 10 µM, stronger effect = higher value.
Chain of ATP-binding cassette sub-family B member 6 (Homo sapiens) (Q9NP58 whole entry, looked up): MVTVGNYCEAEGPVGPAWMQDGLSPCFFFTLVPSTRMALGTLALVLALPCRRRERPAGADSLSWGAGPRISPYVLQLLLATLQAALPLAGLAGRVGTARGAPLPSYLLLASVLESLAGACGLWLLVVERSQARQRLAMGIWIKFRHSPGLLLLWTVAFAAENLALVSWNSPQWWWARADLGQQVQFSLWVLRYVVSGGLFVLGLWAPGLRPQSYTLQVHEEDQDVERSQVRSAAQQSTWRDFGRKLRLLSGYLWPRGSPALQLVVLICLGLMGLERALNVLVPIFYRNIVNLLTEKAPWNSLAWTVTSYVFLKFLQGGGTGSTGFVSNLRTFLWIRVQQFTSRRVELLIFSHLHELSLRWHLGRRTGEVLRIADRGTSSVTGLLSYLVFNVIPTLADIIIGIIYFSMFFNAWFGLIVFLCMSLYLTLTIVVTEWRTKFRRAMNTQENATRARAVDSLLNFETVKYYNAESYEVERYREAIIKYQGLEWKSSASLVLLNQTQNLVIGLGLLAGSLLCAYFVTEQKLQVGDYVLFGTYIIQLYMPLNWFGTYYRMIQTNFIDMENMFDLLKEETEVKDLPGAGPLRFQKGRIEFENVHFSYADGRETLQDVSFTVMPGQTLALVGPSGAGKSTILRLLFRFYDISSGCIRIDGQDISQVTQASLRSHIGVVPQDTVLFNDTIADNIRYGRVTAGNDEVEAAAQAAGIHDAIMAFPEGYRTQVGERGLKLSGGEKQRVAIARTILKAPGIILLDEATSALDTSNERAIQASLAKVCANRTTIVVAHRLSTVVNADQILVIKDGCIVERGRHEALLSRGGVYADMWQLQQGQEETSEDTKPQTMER
A short description of experiment [16]: AML differentiation inducers, ER-HoxA9 marrow cells – cell-based, GFP/MAC1 double positive, flow cytometry, validation set, primary screen (AID 588685;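 active = differentiation response of at least 50%, scaled between solvent and reference control, from cells with both markers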;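 note: compound exposure lasts four days before antibody staining and flow analysis; 0% = DMSO wells and 100% = 5 µM fulvestrant positive control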). To be noted: stronger effect = higher value, normalized: vehicle 0, fulvestrant 100.

Usually inhibition stands for the relative decrease from the control value, in per cent.

Records with an inconclusive call do not appear. Active and inactive are the calls of the source.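 Rule for the calls, unless noted: active = GFP response, as percent of the DMSO control, above the screen-wide mean plus 3 SD, about 139; inconclusive = no response measured because the compound's own fluorescence interfered; inactive = the rest.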

Chain of Beta-adrenergic receptor kinase 1 (Homo sapiens) (P25098 whole entry, looked up): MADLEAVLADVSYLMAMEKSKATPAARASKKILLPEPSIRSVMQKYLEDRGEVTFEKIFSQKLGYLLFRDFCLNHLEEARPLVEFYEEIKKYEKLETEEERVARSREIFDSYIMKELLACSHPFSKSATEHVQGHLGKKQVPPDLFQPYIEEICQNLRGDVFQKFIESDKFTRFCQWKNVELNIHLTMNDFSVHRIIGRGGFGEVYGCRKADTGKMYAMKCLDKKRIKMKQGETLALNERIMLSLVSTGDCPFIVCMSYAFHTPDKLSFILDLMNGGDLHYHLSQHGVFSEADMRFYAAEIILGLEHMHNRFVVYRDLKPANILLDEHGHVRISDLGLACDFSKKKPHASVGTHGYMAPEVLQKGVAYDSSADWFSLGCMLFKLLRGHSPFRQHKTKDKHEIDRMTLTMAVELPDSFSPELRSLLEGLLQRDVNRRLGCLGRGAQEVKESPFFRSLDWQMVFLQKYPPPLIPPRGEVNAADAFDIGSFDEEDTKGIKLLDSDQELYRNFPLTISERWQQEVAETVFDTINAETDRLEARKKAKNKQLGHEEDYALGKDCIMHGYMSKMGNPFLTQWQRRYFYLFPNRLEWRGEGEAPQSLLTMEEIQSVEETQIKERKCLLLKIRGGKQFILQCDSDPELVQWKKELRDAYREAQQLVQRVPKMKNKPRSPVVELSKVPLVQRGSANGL
Chain of Beta-2 adrenergic receptor (Homo sapiens) (P07550 whole entry, looked up): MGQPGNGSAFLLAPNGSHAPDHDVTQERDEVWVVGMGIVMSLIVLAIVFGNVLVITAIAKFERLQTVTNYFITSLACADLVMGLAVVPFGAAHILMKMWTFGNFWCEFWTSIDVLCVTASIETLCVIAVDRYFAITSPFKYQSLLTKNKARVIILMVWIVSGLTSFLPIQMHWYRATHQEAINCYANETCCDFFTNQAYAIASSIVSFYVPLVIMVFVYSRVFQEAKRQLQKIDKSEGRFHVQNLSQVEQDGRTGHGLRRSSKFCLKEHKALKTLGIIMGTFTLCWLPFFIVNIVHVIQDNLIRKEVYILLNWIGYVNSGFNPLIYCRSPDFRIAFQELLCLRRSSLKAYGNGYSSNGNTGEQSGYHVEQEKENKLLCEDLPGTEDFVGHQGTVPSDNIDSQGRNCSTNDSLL

Turning to `COC(=O)c1ccc(NC(=O)c2ccccc2SC)cc1`, the percent of DMSO control GFP in experiment [1] is 97.8% (inactive). Moreover, the GFP response vs DMSO in [2] was 104% (inactive); in experiment [4], 106% (inactive). In addition, the percent response of DMSO control in experiment [3] was 102% (inactive). In experiment [5], the GFP response, % of DMSO is 91.8% (inactive). Also, the double positive events in [6] turned out to be 58.4%. Also, the vesicle binding response in experiment [6] was 132% (inactive). In addition, the inhibition is 1.62% (inactive) in experiment [7], 18.8% (inactive) in experiment [11] and 1% (inactive) in experiment [15]. Further, the superoxide response (% of plate) in experiment [8] was 109% (inactive). The aptamer binding inhibition in experiment [9] was 2% (inactive). Besides, the response was 1.63% (inactive) in experiment [10] and -1.67% (inactive) in experiment [12]. Moreover, the binding (% of control) in experiment [13] is 99% (inactive). For the same compound, in [14], the efflux inhibition (fraction of control) was -0.26 (inactive). Moreover, in experiment [16], the differentiation response is 5.13% (inactive).

In the case of `CCc1cc(-c2[nH]ncc2-c2ccc3c(c2)OCO3)c(O)cc1O`, the percent of DMSO control GFP in [1] is 99.8% (inactive). The GFP response vs DMSO in [2] was 102% (inactive); in experiment [4], 95.1% (inactive). For the same compound, the percent response of DMSO control in [3] was 105% (inactive). Moreover, the GFP response, % of DMSO in experiment [5] is 99.5% (inactive). In addition, the double positive events in [6] stood at 58.3%. In addition, the vesicle binding response in [6] was 13.8% (inactive). For the same compound, the inhibition in experiment [7] is 9.71% (inactive); in experiment [11], -19.7% (inactive); in experiment [15], 4% (inactive). For the same compound, the superoxide response (% of plate) in experiment [8] is 92.1% (inactive). In addition, the aptamer binding inhibition in [9] is 3% (inactive). For the same compound, the response in [10] was 4.41% (inactive); in experiment [12], 0.5% (inactive). Moreover, the binding (% of control) in experiment [13] was 107% (inactive). For the same compound, in experiment [14], the efflux inhibition (fraction of control) is -0.34 (inactive). Also, the differentiation response in experiment [16] was -3.4% (inactive).

Regarding `COc1ccc(C(C)=O)c2c1OCCO2`, in experiment [1], the percent of DMSO control GFP is 100% (inactive). In addition, the GFP response vs DMSO in [2] was 94.1% (inactive); in [4], 88.7% (inactive). Moreover, the percent response of DMSO control in experiment [3] was 91.9% (inactive). Further, the GFP response, % of DMSO in [5] is 97.2% (inactive). Besides, the double positive events in experiment [6] was 65.9%. Besides, the vesicle binding response in experiment [6] is 891% (inactive). For the same compound, the results for the inhibition in experiment [7], in experiment [11] and in experiment [15] were -2.53% (inactive), 14.1% (inactive) and 11% (inactive), respectively. The superoxide response (% of plate) in [8] was 97.6% (inactive). In addition, in experiment [9], the aptamer binding inhibition is 1% (inactive). The figures for the response in experiment [10] and in experiment [12] were 3.38% (inactive) and 0.17% (inactive), respectively. Also, in [13], the binding (% of control) was 99.5% (inactive). In addition, the efflux inhibition (fraction of control) in experiment [14] was -0.07 (inactive). For the same compound, in experiment [16], the differentiation response is -1.71% (inactive).

Turning to `Cc1oc2c(O)c(O)ccc2c(=O)c1-c1ccccc1`, the percent of DMSO control GFP in experiment [1] is 87.8% (inactive). The values for the GFP response vs DMSO in experiment [2] and in experiment [4] were 107% (inactive) and 74.3% (inactive), respectively. Moreover, the percent response of DMSO control in experiment [3] is 106% (inactive). In addition, the GFP response, % of DMSO in experiment [5] was 90.8% (inactive). This compound also returned a double positive events in experiment [6] of 59.4%. Moreover, in experiment [6], the vesicle binding response was 119% (inactive). In addition, the inhibition was -1.3% (inactive) in [7], -5.67% (inactive) in experiment [11] and 9% (inactive) in experiment [15]. Also, in experiment [8], the superoxide response (% of plate) is 110% (inactive). Further, the aptamer binding inhibition in experiment [9] is 3% (inactive). Besides, the response was -8.83% (inactive) in experiment [10] and -1.26% (inactive) in experiment [12]. The binding (% of control) in experiment [13] is 107% (inactive). Also, the efflux inhibition (fraction of control) in [14] was 0.45 (active). Also, in [16], the differentiation response is -2.46% (inactive).

In the case of `CCOC(=O)C1C(=O)OC2(CCOC(C)(C)C2)C1C(=O)OCC` (stereo not given), the percent of DMSO control GFP in experiment [1] was 109% (inactive). The GFP response vs DMSO in [2] is 108% (inactive); in experiment [4] it was 125% (inactive). Moreover, the percent response of DMSO control in experiment [3] was 102% (inactive). Moreover, the GFP response, % of DMSO in experiment [5] was 108% (inactive). The compound also showed a double positive events in [6] of 70.8%. Further, in experiment [6], the vesicle binding response was 8780% (inactive). Moreover, the inhibition in experiment [7] is 10.5% (inactive); in [11], -2.89% (inactive); in [15], 6% (inactive). The superoxide response (% of plate) in experiment [8] is 102% (inactive). For the same compound, the aptamer binding inhibition in experiment [9] was 5% (inactive). The figures for the response in experiment [10] and in experiment [12] were 16.1% (inactive) and -6.07% (inactive), respectively. In experiment [13], the binding (% of control) was 102% (inactive). Besides, the efflux inhibition (fraction of control) in experiment [14] was 0.15 (inactive). Further, the differentiation response in experiment [16] is -4% (inactive).

The values above are taken from PubChem BioAssay.
